Measurements taken from PubChem BioAssay (EPA / NIEHS).
Results filed as inconclusive are left out. Some compounds were tested as several samples or in several runs, with calls that do not always agree. Calls of active or inactive are those of the source. Rule for the calls, unless noted: active = hit-call score of the fitted dose curve at least 0.9, where 1 is the maximum; inactive = score below 0.9.

Key:
[1] = target: human RAR-related Orphan Receptor gamma (RORg), RORC (gene 6097) (UniProt P51449); assay: ATG_RORg_TRANS: Attagene TRANS-FACTORIAL HepG2 Assay for human RAR-related Orphan Receptor gamma (RORg) (AID 2283011; active = hit-call score of the fitted dose curve at least 0.9, where 1 is the maximum)
Method in brief: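 Reporter transcripts from a transfected RORg-GAL4 chimera in HepG2 cells were quantified 24 h after dosing by RT-PCR, 6-FAM labelling, HpaI digestion and capillary electrophoresis; increases over DMSO baseline were fitted.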

[2] = target: human Retinoid X Receptor beta (RXRb), RXRB (gene 6257) (UniProt P28702); assay: ATG_RXRb_TRANS: Attagene TRANS-FACTORIAL HepG2 Assay for human Retinoid X Receptor beta (RXRb) (AID 2283013; active = hit-call score of the fitted dose curve at least 0.9, where 1 is the maximum)
Method in brief: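 Multiplexed TRANS reporter assay in HepG2; 24 h dosing; reporter mRNA by RT-PCR/CE fluorescence; gain-of-signal relative to DMSO.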

[3] = read-out: E-selectin (Homo sapiens) (UniProt P16581); assay: BSK_3C_Eselectin: BioMAP Diversity Plus: 3C Assay for Eselectin Biomarker Activity (AID 2283015); conditions: primary human endothelial cells (HUVEC); actives raise or lower the signal
Method in brief: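 E-selectin ELISA readout, fitted bidirectionally relative to DMSO, taken 24 h post-dosing in HUVEC cultures of the 3C system. Overt cytotoxicity tracked with sulforhodamine B staining of parallel wells.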

[4] = read-out: Interleukin-1 alpha (IL1a), IL1A (gene 3552); assay: BSK_BE3C_IL1a: BioMAP Diversity Plus: BE3C Assay for Interleukin-1 alpha (IL1a) Biomarker Activity (AID 2283016); conditions: primary human bronchial epithelial cells; actives raise or lower the signal
Method in brief: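 Cultures of primary human bronchial epithelial cells receive test chemical. After 24 h, IL-1a is quantified by ELISA, while parallel wells are fixed in TCA and SRB-stained for total protein. Changes in either direction are fitted relative to DMSO.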

[5] = read-out: Monocyte Chemoattractant Protein-1 (MCP1), CCL2 (gene 6347); assay: BSK_4H_MCP1: BioMAP Diversity Plus: 4H Assay for Monocyte Chemoattractant Protein-1 (MCP1) Biomarker Activity (AID 2283018); conditions: primary human endothelial cells (HUVEC); actives raise or lower the signal
Method in brief: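 Readout: MCP-1 ELISA on compound-treated HUVEC, sampled 24 h post-dosing. Baseline and negative control DMSO; bidirectional fit. Overt toxicity checked alongside by sulforhodamine B protein staining at time of biomarker measurement.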

[6] = read-out: Human Leukocyte Antigen - DR isotype (HLADR), HLA-DRA (gene 3122); assay: BSK_3C_HLADR: BioMAP Diversity Plus: 3C Assay for Human Leukocyte Antigen - DR isotype (HLADR) Biomarker Activity (AID 2283019); conditions: primary human endothelial cells (HUVEC); actives raise or lower the signal
Method in brief: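 Bidirectional fitting against DMSO was applied to the HLA-DR ELISA signal from human umbilical vein endothelial cells, 24 h post-dose. Cytotoxicity came from parallel SRB total-protein staining; 3C proliferation was counted by SRB at 48 h.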

[7] = read-out: Interleukin-8 (IL8), CXCL8 (gene 3576); assay: BSK_3C_IL8: BioMAP Diversity Plus: 3C Assay for Interleukin-8 (IL8) Biomarker Activity (AID 2283020); conditions: primary human endothelial cells (HUVEC); actives raise or lower the signal
Method in brief: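 Human vascular endothelial cells (umbilical vein) in the 3C system; IL-8 level detected by ELISA at 24 h post-dose, with DMSO as baseline.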

[8] = target: human Vitamin D Receptor (VDR), VDR (gene 7421) (UniProt P11473); assay: ATG_VDR_TRANS: Attagene TRANS-FACTORIAL HepG2 Assay for human Vitamin D Receptor (VDR) (AID 2283022; active = hit-call score of the fitted dose curve at least 0.9, where 1 is the maximum)
Method in brief: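 Transactivation by an exogenous VDR-Gal4 chimera in transiently transfected HepG2 cells was measured as reporter transcript level 24 hours after chemical treatment. RT-PCR products were analysed by capillary electrophoresis and fitted in the positive direction relative to DMSO.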

[9] = BSK_3C_SRB: Viability Assessment in the BioMAP Diversity Plus: 3C Assay (AID 2283023); conditions: primary human endothelial cells (HUVEC);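 note: fitted both ways against DMSO so a hit may be signal rise or drop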
Method in brief: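 Cytotoxicity readout in parallel HUVEC 3C cultures: after 24 h compound exposure, cells fixed with 10% TCA, stained with 0.1% SRB and read at 560 nm. Gain or loss relative to DMSO fitted.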

[10] = read-out: Matrix Metallopeptidase 1 (MMP1), MMP1 (gene 4312); assay: BSK_BE3C_MMP1: BioMAP Diversity Plus: BE3C Assay for Matrix Metallopeptidase 1 (MMP1) Biomarker Activity (AID 2283024); conditions: primary human bronchial epithelial cells; actives raise or lower the signal
Method in brief: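 Dose cells, wait 24 h, run MMP1 ELISA; cells are human bronchial epithelial primaries. Both increases and decreases relative to DMSO counted.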

[11] = BSK_3C_Vis: BioMAP Diversity Plus: 3C Assay for Morphology Visualization (AID 2283025); conditions: primary human endothelial cells (HUVEC);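 note: light microscopy image of cell morphology used as background control; fitted both ways so gain or loss versus DMSO counts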
Method in brief: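 Endothelial cells from human umbilical vein were treated with test chemicals for 24 h and inspected by light microscopy for changes in cell conformation.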

[12] = read-out: Pselectin, SELP (gene 6403); assay: BSK_4H_Pselectin: BioMAP Diversity Plus: 4H Assay for Pselectin Biomarker Activity (AID 2283026); conditions: primary human endothelial cells (HUVEC); actives raise or lower the signal
Method in brief: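 Human vascular endothelium from umbilical vein; P-selectin measured by ELISA at 24 h post-dose, with cytotoxicity checked by sulforhodamine B total-protein staining in parallel cultures (0.1% SRB after 10% TCA fixation, read at 560 nm).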

[13] = BSK_4H_SRB: Viability Assessment in the BioMAP Diversity Plus: 4H Assay (AID 2283027); conditions: primary human endothelial cells (HUVEC);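 note: cells exposed to compound for 24 h before staining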;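 for AC50: curves fitted both ways versus DMSO so AC50 may be loss or gain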
Method in brief: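 Human umbilical vein endothelial cells, 24 h after chemical dosing; total protein measured by 0.1% sulforhodamine B staining after 10% TCA fixation, read at 560 nm. Bidirectional fitting against DMSO.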

[14] = BSK_BE3C_SRB: Viability Assessment in the BioMAP Diversity Plus: BE3C Assay (AID 2283028); conditions: primary human bronchial epithelial cells;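 for AC50: fitted both ways so AC50 may mark signal gain or loss versus DMSO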
Method in brief: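 Cytotoxicity read-out: SRB (0.1%) staining of TCA-fixed (10%) human lung bronchial epithelial cells, absorbance 560 nm, 24 h post-dosing. Curves fitted both directions relative to DMSO.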

[15] = read-out: Urokinase-type plasminogen activator receptor (uPAR), PLAUR (gene 5329); assay: BSK_4H_uPAR: BioMAP Diversity Plus: 4H Assay for Urokinase-type plasminogen activator receptor (uPAR) Biomarker Activity (AID 2283030); conditions: primary human endothelial cells (HUVEC); actives raise or lower the signal
Method in brief: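 uPAR level read by ELISA on HUVEC cultures (BioMAP 4H) 24 h post-dosing, analyzed for gain or loss relative to DMSO. Parallel SRB staining assessed overt cytotoxicity.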

[16] = target: Retinoic acid receptor RXR-alpha (Homo sapiens) (UniProt P19793); assay: ATG_RXRa_TRANS: Attagene TRANS-FACTORIAL HepG2 Assay for human Retinoid X Receptor alpha (RXRa) (AID 2283012; active = hit-call score of the fitted dose curve at least 0.9, where 1 is the maximum)
Method in brief: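 Cells (HepG2) carried transiently transfected GAL4-responsive reporter units. Following a 24 h chemical incubation, reporter mRNA induction was read via RT-PCR fragment analysis; DMSO served as negative control and baseline.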

[17] = target: human Thyroid Receptor alpha (THRa1), THRA (gene 7067) (UniProt P10827); assay: ATG_THRa1_TRANS: Attagene TRANS-FACTORIAL HepG2 Assay for human Thyroid Receptor alpha (THRa1) (AID 2283014; active = hit-call score of the fitted dose curve at least 0.9, where 1 is the maximum)
Method in brief: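 Transcripts from GAL4-UAS-driven reporters, measured after 24 h compound exposure by RT-PCR plus capillary electrophoresis of 6-FAM-labeled fragments, were fitted for gain of signal relative to DMSO. Cells: transiently transfected HepG2 expressing NR-Gal4 chimeras.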

[18] = read-out: Monokine induced gamma interferon (MIG), CXCL9 (gene 4283); assay: BSK_3C_MIG: BioMAP Diversity Plus: 3C Assay for Monokine induced gamma interferon (MIG) Biomarker Activity (AID 2283021); conditions: primary human endothelial cells (HUVEC); actives raise or lower the signal;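 for AC50: MIG protein level measured by immunoassay in the treated endothelial cultures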
Method in brief: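 After 24 h of treatment, human umbilical vein endothelial cultures (3C system) had their MIG biomarker level determined by ELISA, with DMSO serving as negative control.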

[19] = read-out: Thrombomodulin, THBD (gene 7056); assay: BSK_3C_Thrombomodulin: BioMAP Diversity Plus: 3C Assay for Thrombomodulin Biomarker Activity (AID 2283029); conditions: primary human endothelial cells (HUVEC); actives raise or lower the signal
Method in brief: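 Thrombomodulin ELISA, human primary HUVEC, 24 h post-dose; data fitted in both directions relative to DMSO.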

[20] = read-out: Monocyte Chemoattractant Protein-1 (MCP1), CCL2 (gene 6347); assay: BSK_3C_MCP1: BioMAP Diversity Plus: 3C Assay for Monocyte Chemoattractant Protein-1 (MCP1) Biomarker Activity (AID 2283017); conditions: primary human endothelial cells (HUVEC); actives raise or lower the signal
Method in brief: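 MCP-1 was measured by ELISA 24 h after dosing in primary HUVEC 3C cultures and fitted in both directions relative to DMSO; cytotoxicity was checked by SRB total-protein staining in parallel wells.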

Measured: AC50

Sequence of Retinoic acid receptor RXR-alpha (Homo sapiens) (P19793 whole entry, looked up, the tested form may be a part): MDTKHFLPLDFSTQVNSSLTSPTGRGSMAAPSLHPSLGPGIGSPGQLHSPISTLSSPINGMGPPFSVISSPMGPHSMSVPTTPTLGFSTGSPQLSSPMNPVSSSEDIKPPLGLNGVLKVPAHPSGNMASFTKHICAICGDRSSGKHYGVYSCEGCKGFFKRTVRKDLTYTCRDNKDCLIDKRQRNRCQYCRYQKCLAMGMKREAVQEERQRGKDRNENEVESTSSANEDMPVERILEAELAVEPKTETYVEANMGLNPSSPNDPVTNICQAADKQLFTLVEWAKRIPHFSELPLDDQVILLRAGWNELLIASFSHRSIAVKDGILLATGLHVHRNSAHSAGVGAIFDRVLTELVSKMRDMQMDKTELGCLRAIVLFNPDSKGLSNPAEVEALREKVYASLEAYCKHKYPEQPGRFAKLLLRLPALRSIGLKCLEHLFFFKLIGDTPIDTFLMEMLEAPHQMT
Sequence of human RAR-related Orphan Receptor gamma (RORg), RORC (gene 6097) (P51449 whole entry, looked up, the tested form may be a part): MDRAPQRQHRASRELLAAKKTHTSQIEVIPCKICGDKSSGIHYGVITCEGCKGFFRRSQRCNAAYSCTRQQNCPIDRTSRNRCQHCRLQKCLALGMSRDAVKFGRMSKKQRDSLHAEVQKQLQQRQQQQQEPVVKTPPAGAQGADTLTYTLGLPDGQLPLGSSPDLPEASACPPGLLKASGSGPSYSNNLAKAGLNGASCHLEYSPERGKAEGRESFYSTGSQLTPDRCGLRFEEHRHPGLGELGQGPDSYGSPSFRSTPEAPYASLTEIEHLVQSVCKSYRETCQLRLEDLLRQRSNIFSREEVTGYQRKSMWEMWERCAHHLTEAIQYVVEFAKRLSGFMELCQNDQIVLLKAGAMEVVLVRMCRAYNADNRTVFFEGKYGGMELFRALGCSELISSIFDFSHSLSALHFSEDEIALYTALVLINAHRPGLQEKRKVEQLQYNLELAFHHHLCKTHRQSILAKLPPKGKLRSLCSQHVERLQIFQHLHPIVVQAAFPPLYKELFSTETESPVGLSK
Sequence of human Thyroid Receptor alpha (THRa1), THRA (gene 7067) (P10827 whole entry, looked up, the tested form may be a part): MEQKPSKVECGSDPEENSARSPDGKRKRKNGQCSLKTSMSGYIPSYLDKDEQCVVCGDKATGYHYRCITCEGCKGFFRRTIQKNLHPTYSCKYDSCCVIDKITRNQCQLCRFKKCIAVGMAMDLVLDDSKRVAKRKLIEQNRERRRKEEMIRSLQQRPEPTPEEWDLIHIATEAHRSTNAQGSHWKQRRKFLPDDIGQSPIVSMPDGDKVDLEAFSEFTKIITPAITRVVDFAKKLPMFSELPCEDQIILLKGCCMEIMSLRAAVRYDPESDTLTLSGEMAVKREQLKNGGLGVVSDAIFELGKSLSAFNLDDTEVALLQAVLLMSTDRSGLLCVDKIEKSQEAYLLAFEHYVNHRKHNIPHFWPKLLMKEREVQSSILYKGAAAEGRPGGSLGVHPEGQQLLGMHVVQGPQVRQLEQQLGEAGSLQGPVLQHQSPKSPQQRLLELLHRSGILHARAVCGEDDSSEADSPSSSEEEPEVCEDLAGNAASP
Sequence of human Vitamin D Receptor (VDR), VDR (gene 7421) (P11473 whole entry, looked up, the tested form may be a part): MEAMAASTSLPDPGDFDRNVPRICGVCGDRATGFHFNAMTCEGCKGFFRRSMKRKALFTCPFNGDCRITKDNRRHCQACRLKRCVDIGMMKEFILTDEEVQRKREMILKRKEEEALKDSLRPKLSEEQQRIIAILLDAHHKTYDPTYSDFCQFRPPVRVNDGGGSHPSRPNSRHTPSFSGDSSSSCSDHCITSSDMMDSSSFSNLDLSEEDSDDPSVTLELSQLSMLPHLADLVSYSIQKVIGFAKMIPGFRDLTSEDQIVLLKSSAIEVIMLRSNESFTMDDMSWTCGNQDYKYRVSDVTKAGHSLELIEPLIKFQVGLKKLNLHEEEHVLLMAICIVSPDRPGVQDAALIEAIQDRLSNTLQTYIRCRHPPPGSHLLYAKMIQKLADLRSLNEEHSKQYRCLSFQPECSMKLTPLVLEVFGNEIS
Sequence of human Retinoid X Receptor beta (RXRb), RXRB (gene 6257) (P28702 whole entry, looked up): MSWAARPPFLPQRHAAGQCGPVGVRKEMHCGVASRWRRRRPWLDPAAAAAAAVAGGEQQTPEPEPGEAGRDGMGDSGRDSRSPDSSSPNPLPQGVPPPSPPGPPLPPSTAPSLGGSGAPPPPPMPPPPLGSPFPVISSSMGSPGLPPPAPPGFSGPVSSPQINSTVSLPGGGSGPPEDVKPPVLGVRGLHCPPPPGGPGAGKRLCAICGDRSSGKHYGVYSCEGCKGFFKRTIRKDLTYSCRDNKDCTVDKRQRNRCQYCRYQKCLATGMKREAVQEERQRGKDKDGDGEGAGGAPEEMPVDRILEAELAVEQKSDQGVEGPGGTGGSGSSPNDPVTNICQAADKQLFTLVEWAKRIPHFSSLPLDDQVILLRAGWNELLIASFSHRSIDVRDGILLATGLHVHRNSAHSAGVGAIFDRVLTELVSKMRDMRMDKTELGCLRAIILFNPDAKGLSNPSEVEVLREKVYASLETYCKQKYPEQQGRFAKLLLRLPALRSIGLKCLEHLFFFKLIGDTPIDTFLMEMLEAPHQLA
Sequence of E-selectin (Homo sapiens) (P16581 whole entry, looked up): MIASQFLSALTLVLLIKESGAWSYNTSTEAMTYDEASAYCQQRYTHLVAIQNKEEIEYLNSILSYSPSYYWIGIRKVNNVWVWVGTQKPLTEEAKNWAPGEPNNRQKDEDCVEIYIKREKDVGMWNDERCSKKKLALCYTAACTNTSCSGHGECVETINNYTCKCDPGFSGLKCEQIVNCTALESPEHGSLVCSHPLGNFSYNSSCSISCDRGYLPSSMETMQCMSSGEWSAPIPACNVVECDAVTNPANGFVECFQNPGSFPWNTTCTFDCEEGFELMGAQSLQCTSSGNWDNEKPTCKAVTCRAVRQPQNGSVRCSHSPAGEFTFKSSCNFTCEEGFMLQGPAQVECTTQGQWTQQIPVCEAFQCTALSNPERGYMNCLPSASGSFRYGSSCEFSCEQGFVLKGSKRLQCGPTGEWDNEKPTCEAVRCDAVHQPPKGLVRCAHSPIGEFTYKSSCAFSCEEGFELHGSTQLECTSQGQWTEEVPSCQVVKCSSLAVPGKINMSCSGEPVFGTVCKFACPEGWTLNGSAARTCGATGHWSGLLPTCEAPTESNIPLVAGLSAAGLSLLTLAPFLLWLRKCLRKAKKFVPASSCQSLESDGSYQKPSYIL

CCN(CC)C(=S)SSC(=S)N(CC)CC
inactive: [1] | [2] | [8]
active: [3] 34.8 µM | [4] 16.3 µM | [5] 24.6 µM | [6] 12.4 µM | [7] 31.2 µM | [9] 27.8 µM | [10] 25.5 µM | [11] 39.8 µM | [12] 20 µM | [13] 31.7 µM | [14] 34.6 µM | [15] 26.4 µM

C[C@@H](Oc1ccc(CNC(=O)c2cccnc2Oc2ccc3c(c2)OCO3)c(F)c1)C(=O)O
not listed: [1] | [8] | [11] | [20]
inactive: all other assays above

CCOc1ccc2[nH]cc(C(=O)NCc3ccccc3)c(=O)c2n1
not listed: [1] | [11] | [19]
inactive: all other assays above

c1ccc2c(c1)-c1cccc3c1c-2cc1ccccc13
active: [2] 19.8 µM | [10] 0.661 µM
inactive: [2] | [3] | [4] | [20] | [5] | [6] | [7] | [18] | [8] | [9] | [12] | [13] | [14] | [19] | [15]

O=S(=O)(O)CCC(F)(F)C(F)(F)C(F)(F)C(F)(F)C(F)(F)C(F)(F)F
inactive: [1] | [17] | [3] | [4] | [5] | [6] | [7] | [18] | [8] | [9] | [10] | [12] | [13] | [14] | [15]
active: [10] 45.5 µM

CCc1ccc(O)c(C(C)(C)C)c1
active: [16] 39.9 µM | [2] 8.8 µM | [3] 33.3 µM | [5] 25 µM | [6] 30.9 µM | [7] 30.4 µM | [18] 36 µM | [9] 31.2 µM | [12] 32 µM | [13] 32.8 µM | [15] 36.7 µM
inactive: [17] | [4] | [10] | [14] | [19]

OCCC(F)(F)C(F)(F)C(F)(F)C(F)(F)F
not listed: [2] | [11] | [16] | [19]
inactive: all other assays above

O=C(O)c1ccc2c(c1)nc(C(=O)NC1CCN(C3CC3)CC1)n2Cc1cc(-c2ccc(Cl)s2)on1
active: [6] 1.6 µM | [12] 0.952 µM | [15] 0.0541 µM
not listed: [2] | [8] | [11] | [16] | [17] | [20]
inactive: all other assays above
